Screens from PubChem.
Hits are enriched below; roughly 11% of the tested compounds scored in any of these assays.
NS1 inh – blocks influenza NS1 protein function; Potency, µM (series often up to 46.1 µM), for the others: at the highest dose activity, positive = more growth; AID 2326; hit rate 0.4% among 270,000; calls by dose curve; also: actives are rising curves; nearly all actives have a fitted effect of over 50% in size
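A cell-based growth assay was used: compounds that relieve NS1-induced slow growth of budding yeast raise OD600. Assay medium was yeast nitrogen base with ammonium sulphate and -URA supplement, pH 6.0, with 2% galactose.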
Pf growth 48h – P. falciparum growth inhibition at 48 hours (one generation) | Potency, µM (top dose mostly 28.7 µM), inactives show at the highest dose activity change, negative = inhibition, hits mostly inhibitors | AID 504832 | hit rate 5.9% among 310,000 | P. falciparum luciferase growth in erythrocytes, 48 h; also: % is scaled to controls: 0 for no effect and ±100 for the full control effect
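Firefly luciferase activity from engineered P. falciparum reports growth; inhibitors lower the luminescent signal. Cultures contained 2% hematocrit erythrocytes at 0.1% final parasitemia.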
VACV mCherry inh – vaccinia inhibition (mCherry reporter). Vaccinia virus mCherry reporter infection, fluorescence. Potency, µM (doses to about 36.5 µM), for the others: at the top dose activity change, negative = inhibition, actives largely listed as inhibitors. hit rate 0.63% among 310,000. AID 720579; calls by dose curve; tested in A549 cells; also: % is scaled to controls: 0 for no effect and ±100 for the full control effect; nearly all actives have a fitted effect of over 35% in size
HCV inhibitor – inhibitors of hepatitis C virus infection; Huh7.5.1 HCVcc-Cre infection, luciferase reporter, 44 h; Potency, µM (highest dose often 41.8 µM), inactives show top-dose activity change, negative = inhibition, usual class: inhibitors; hit rate 3.4% among 340,000; AID 651820; also: % is scaled to controls: 0 for no effect and ±100 for the full control effect
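Infectious HCV cell culture screen: compound-treated cells (1,000/well, pre-plated 4 h) are infected with HCVcc-Cre at roughly 0.5 moi and grown 44 h. Infection is quantified by luciferase signal after 15 min substrate incubation at room temperature.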
VACV Venus inh – vaccinia inhibition (Venus reporter) | Vaccinia virus Venus reporter expression, fluorescence | Potency, µM (highest dose often 36.5 µM), for the others: at the top dose activity change, negative = inhibition, usual class: inhibitors | hit rate 0.46% among 330,000 | AID 720580; calls by dose curve; tested in A549 cells; also: % is scaled to controls: 0 for no effect and ±100 for the full control effect; nearly all actives have a fitted effect of over 30% in size
Pf growth 96h – inhibits malaria parasite growth, 96 h; P. falciparum luciferase reporter growth, 96 h; Potency, µM (top dose mostly 28.7 µM), for inactives: at the highest dose activity change, negative = inhibition, actives largely listed as inhibitors; hit rate 6.9% among 320,000; also: % is scaled to controls: 0 for no effect and ±100 for the full control effect
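Two parasite generations (96 h, 37 C, 5% CO2) of compound exposure in infected erythrocytes (0.05% parasitemia, 2% hematocrit). Luciferase-reporter P. falciparum; decreased luminescence indicates inhibited growth, aimed at apicoplast-acting delayed death.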
Active calls of the source: *; i = inactive; ? = inconclusive; . = no result given; [ ] = another dose, or the depositor's remark. Unless noted, calls follow the shape of the dose curve; as a rule, active = well fitted inhibition curve with a large enough effect; inconclusive = small, poorly fitted or top-dose-only effect, or another doubt; inactive = no such curve, though single readings can be large or run the other way. Potency is read from the fitted curve at half-maximal effect.

SMILES	NS1 inh	Pf growth 48h	VACV mCherry inh	HCV inhibitor	VACV Venus inh	Pf growth 96h
CCSc1ccc(-c2nn(-c3ccccc3)cc2/C=C(/C#N)C(=O)NCCCOC)cc1	0.4%	1.85µM*	-5.1%	8.8%	1.1%	?
Cc1cnc(NC(=O)c2cc(S(=O)(=O)N(C)C)ccc2N2CCCC2)s1	.	.	-17.6%	?	-15.8%	.
COc1ccc(-c2cc(C(=O)N3CCN(S(=O)(=O)c4ccccc4)CC3)[nH]n2)cc1	10.3%	?	i	-19.9%	-4.6%	55.3%
Cn1c(SCC(=O)N2c3ccccc3CCc3ccccc32)nnc1-c1cc2ccccc2cc1O	?	1.85µM*	-13.0%	?	?	-91.7%
CC(NC(=O)c1ccc(F)cc1)c1nc2ccccc2n1Cc1ccccc1F (configuration not stated)	-14.8%	?	.	-16.4%	.	.
CCOC(=O)N1CCN(C(=O)c2cccn3c(=O)c4sccc4nc23)CC1	-8.6%	27.2%	.	6.9%	.	2.33µM*
Cc1cccc(C(=O)Nc2ccc(NC(=O)Cc3ccc(Cl)cc3)cc2)c1	6.8%	15.8%	i	32.4%	5.0%	11.7µM*
Cc1ccc(-n2nc3c(c2NC(=O)c2ccc4c(c2)OCO4)CS(=O)(=O)C3)c(C)c1	-0.5%	-2.4%	-8.9%	19.9%	-25.1%	11.7µM*
COc1ccc(/C=C2\SC(=O)N(CC(=O)NNC(=O)c3ccccc3O)C2=O)cc1	22.7%	30.2%	-9.9%	-1.8%	-4.4%	3.29µM*
Cc1ccc(-n2nnc(-c3nccs3)n2)cc1	-8.7%	49.0%	-4.8%	-5.6%	-11.9%	333.4%
C=CCN1C(=O)/C(=C/c2ccc(OC(C)=O)c(OCC)c2[N+](=O)[O-])SC1=S	-11.3%	9.28µM*	i	?	76.6%	23.1%
NC(=O)C1CCN(CC(=O)Nc2ccccc2N2CCOCC2)CC1	4.0%	5.5%	.	13.9%	.	15.4%
CN(C(=O)COC(=O)c1n[nH]c2ccccc12)c1ccccc1	-4.4%	64.9%	i	-3.7%	-21.6%	135.8%
CC1CCCCN1C(=O)Cn1ncc2c3ccccc3n(Cc3ccccc3F)c2c1=O (configuration not stated)	.	.	-24.9%	.	-26.9%	.
Cc1ccc(N2C(=O)N3[C@H](c4ccc(Cl)cc4)[C@@H]4C(=O)N(C5CCCCC5)C(=O)[C@@H]4[C@]3(Cc3ccccc3)C2=O)cc1	-16.2%	?	?	?	-13.6%	3.7µM*
O=C(CSc1nnc(NC(=O)C2CC2)s1)NCc1cccs1	.	5.3%	i	3.8%	-7.6%	?
COc1ccc(NC(=O)C2CC(c3cccc(Br)c3)=NO2)cc1OC (configuration not stated)	-1.5%	-0.7%	-25.7%	?	-22.9%	10.4µM*
COc1cc(-c2nc(C(=O)NC3CCN(Cc4ccccc4)CC3)cc3c2[nH]c2ccccc23)cc(OC)c1OC	-5.4%	?	?	?	-29.7%	2.08µM*
Cc1ccc2nc(CSc3nnc(-c4ccncc4)n3C)cc(=O)n2c1	.	-4.0%	2.1%	8.5%	2.1%	-28.4%
O=C(NO)c1ccc(OC(F)F)cc1	?	10.4µM*	-13.4%	-15.6%	-16.5%	?
Cc1ccc(C2(c3noc(CN4C[C@@H](C)O[C@@H](C)C4)n3)CCCC2)cc1	-1.4%	11.7µM*	i	-13.0%	-21.2%	11.7µM*
C=CCc1cccc(C=Nc2cc(Br)ccc2O)c1O	-46.5%	?	?	-24.4%	?	11.7µM*
Cc1ccc(Cl)cc1NC(=O)CC(O)(C(F)(F)F)C(F)(F)F	-107.0%	?	?	22.4µM*	28.2µM*	24.3%
COc1ccc(/C(C)=C2/SC(=S)N(CCC(=O)O)C2=O)cc1	-7.1%	.	.	19.6%	.	13.8%
Cc1nn(C)cc1CNC(=O)c1cnn2c1NC(c1ccc(Br)cc1)CC2C(F)(F)F (configuration not stated)	-12.9%	1.8%	?	-29.8%	-29.8%	.
SMILES	NS1 inh	Pf growth 48h	VACV mCherry inh	HCV inhibitor	VACV Venus inh	Pf growth 96h
CC(C)(C)n1nnnc1C(c1ccc(Cl)cc1)N1CCCc2ccccc21 (configuration not stated)	0.0%	2.33µM*	-14.2%	26.0%	-8.8%	32.6%
CC(C)Oc1ccc(C(=O)Nc2ccc(N3CCCC3)cc2)cc1	?	13.1µM*	-2.0%	?	-21.7%	9.28µM*
O=C(O)c1cc2ccccc2c(N=Nc2cccnc2)c1O	-2.4%	-11.7%	15.8%	?	9.5%	2.94µM*
Cc1ccc(N2C(=O)CSC2c2cccs2)cc1 (configuration not stated)	-4.5%	0.5%	-19.5%	-1.9%	-11.6%	0.165µM*
CCOC(=O)[C@@H]1[C@H]2COc3cc(OC)ccc3[C@@H]2N2C(=O)N(c3ccc(Br)cc3)C(=O)[C@@]12C	25.8%	?	-10.5%	-29.0%	-23.1%	35.3%
CC(=O)N1CCN(c2ccc(NC(=O)c3ccco3)cc2Cl)CC1	-3.7%	37.7%	-8.6%	13.5%	-11.8%	?
C/C=C/c1ccc(OCCN2C(=O)NC(C)(C)C2=O)c(OC)c1	5.2%	?	-4.2%	19.0%	-9.7%	.
C/C(=N/NC(=O)CNC(=O)c1ccco1)c1ccc(Cl)cc1	2.3%	38.7%	.	4.8%	.	41.7%
COc1ccc(C(=O)NC(=S)Nc2ccccc2N2CCOCC2)cc1Br	24.2%	?	-0.3%	15.8µM*	-8.1%	221.7%
CC(C)OC(=O)CSc1nnc(-c2cnccn2)n1Cc1ccco1	-8.7%	-8.6%	.	6.1%	-6.0%	.
CCN(CC)S(=O)(=O)c1cccc(-c2nnc(SCCOc3ccccc3)o2)c1	-17.9%	.	-16.1%	?	-20.5%	-45.0%
O=C(NC1CCC(C(=O)O)CC1)OCc1ccccc1 (configuration not stated)	-4.0%	32.3%	i	29.6%	-10.0%	-0.4%[5.75 µM]
COc1ccc(C(=O)Nc2ccnn2C2CCN(C(=O)C3CCOC3)CC2)cc1 (configuration not stated)	-13.4%	34.2%	i	2.4%	-6.3%	-2.1%
Cc1ccc(NC(=O)CSc2nc3c(c(=O)n(C)c(=O)n3C)n2C)cc1	-3.0%	4.7%	-4.6%	15.6%	-0.7%	-46.7%
CC(C(=O)NC1C=CS(=O)(=O)C1)N1C(=O)/C(=C/c2ccc(Cl)cc2)SC1=S (configuration not stated)	-28.6%	45.9%	.	-18.7%	.	41.6%
O=C(Nc1ccn(Cc2c(F)c(F)cc(F)c2F)n1)c1ccc(COc2ccc(Cl)cc2Cl)o1	19.4%	.	.	12.6µM*	.	?
COc1ccccc1N1CCN(C(=O)c2noc(C(C)C)c2[N+](=O)[O-])CC1	-16.6%	0.0%	.	24.7%	.	13.1µM*
C/C(CC(=O)NC(C)(C)C)=N\NC(N)=S	-2.6%	-24.8%	10µM*	17.5%	?	62.2%
CCC(Cc1ccccc1)NC(=O)CN1C(=O)CSc2ncccc21 (configuration not stated)	0.7%	3.2%	i	12.6µM*	-1.5%	?
